{
  "source": "ChEMBL document CHEMBL1961873",
  "about": "“Compounds: GSK PKIS; Assays: Nanosyn kinase panel” (2012)",
  "data": [
    {"biological_target": "Tyrosine-protein kinase Fyn (Homo sapiens) (UniProt P06241)", "sequence (P06241 2-537 limits assumed)": "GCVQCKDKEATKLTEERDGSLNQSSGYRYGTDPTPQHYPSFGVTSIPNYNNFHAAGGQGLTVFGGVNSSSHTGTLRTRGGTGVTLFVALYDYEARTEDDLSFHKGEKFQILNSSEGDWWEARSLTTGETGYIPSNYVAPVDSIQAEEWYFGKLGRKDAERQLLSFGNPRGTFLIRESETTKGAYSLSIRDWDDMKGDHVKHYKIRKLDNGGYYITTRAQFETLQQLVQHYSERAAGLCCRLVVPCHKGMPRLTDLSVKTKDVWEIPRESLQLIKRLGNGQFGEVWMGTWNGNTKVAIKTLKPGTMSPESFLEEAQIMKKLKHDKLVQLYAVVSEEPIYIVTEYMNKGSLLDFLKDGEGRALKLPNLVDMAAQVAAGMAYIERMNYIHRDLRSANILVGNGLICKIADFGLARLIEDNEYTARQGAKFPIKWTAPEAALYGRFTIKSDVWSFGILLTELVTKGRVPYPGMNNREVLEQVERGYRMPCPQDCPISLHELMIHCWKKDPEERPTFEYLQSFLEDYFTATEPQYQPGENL", "conditions": "at 1 µM", "units": {"inhibition": "%"}, "values": [
      {"smiles": "N#Cc1cccc(Nc2nccc(-c3cnn4ncccc34)n2)c1", "inhibition": 39.2},
      {"smiles": "Cc1cc(O)cc(C)c1/C=C/c1cncc(C(=O)N(C)C)c1", "inhibition": 4.2},
      {"smiles": "CN(C)CCCn1c(-c2nonc2N)nc2cnccc21", "inhibition": 1.87},
      {"smiles": "COc1cccc(-n2ncc3c(N/N=C/c4ccc(S(C)(=O)=O)cc4)ncnc32)c1", "inhibition": 69.8},
      {"smiles": "COc1cc(Nc2nccc(-c3cnn4ncccc34)n2)cc(OC)c1", "inhibition": 40.3},
      {"smiles": "NC(=O)c1cccc(Nc2nccc(Nc3cccc(F)c3)n2)c1", "inhibition": 43.2},
      {"smiles": "NS(=O)(=O)c1ccc(Nc2cc(-c3cccc(O)c3)n[nH]2)cc1", "inhibition": 2.45},
      {"smiles": "CC(C)c1ccc(Nc2nccc(-c3cnn4ncccc34)n2)cc1", "inhibition": 6.49},
      {"smiles": "O=C1Nc2ccccc2/C1=C/Nc1ccc2[nH]c(=O)[nH]c2c1", "inhibition": 10.9},
      {"smiles": "CN1CCN(C(=O)c2ccc(NC(=O)Nc3ccc(N(C)c4ccnc(Nc5ccc(CS(C)(=O)=O)cc5)n4)cc3)cc2)CC1", "inhibition": 8.13},
      {"smiles": "CCn1c(-c2nonc2N)nc2c(C#CC(C)(C)O)nc(OCCNC)cc21", "inhibition": 4.65},
      {"smiles": "COc1cccc(-n2ncc3c(N/N=C/c4ccc(C)cc4)ncnc32)c1", "inhibition": 16.5},
      {"smiles": "NS(=O)(=O)c1cccc(Nc2cc(-c3ccc(F)cc3)n[nH]2)c1", "inhibition": 5.32},
      {"smiles": "Cc1cc(Cl)cc2c1NC(=O)C2=NNc1ccc(S(N)(=O)=O)cc1", "inhibition": 3.01},
      {"smiles": "CN(C)C(=O)O[C@@H]1CN[C@@H](C#Cc2cc3ncnc(Nc4ccc(OCc5cccc(F)c5)c(Cl)c4)c3s2)C1", "inhibition": 3.53},
      {"smiles": "CN(C)c1cc2c(Nc3ccc4c(cnn4Cc4ccccc4)c3)ncnc2cn1", "inhibition": 15.3},
      {"smiles": "CN(C)C(=O)O[C@H]1CN[C@H](C#Cc2cc3ncnc(Nc4ccc(OCc5cccc(F)c5)c(Cl)c4)c3s2)C1", "inhibition": 1.7}
    ]}
  ]
}
